Assay results: the supplement of paper PMC11417369
In all, about 25,000 sequences were measured (“ln(normalized median fluorescence intensity)”: median about 7.1, highest 2% from about 10 on). What follows is part of a selection rich in the highest values, with near analogues and random picks from the rest.

System: PfSIP2 AP2 domain 1 (GST-tagged)
Test: gcPBM binding intensity (ln(normalized median fluorescence intensity)); higher = stronger DNA binding
Procedure, shortened: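 In this array assay, P. falciparum DNA-binding domains with a GST tag, expressed in E. coli, were applied for 1 h to primer-extended double-stranded 36-bp intergenic genomic probes and negative controls on an Agilent 4 × 180k array. Bound protein was visualised with Alexa488 anti-GST antibody at 488 nm. Binding intensity is the highest Masliner-normalised natural-log median intensity across replicate spots of either probe orientation.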

Q: How did the “gcPBM binding intensity (ln)” value turn out when “ATATAGGTAAAAAGTATACACACGTTGACACATTCT [CACACA_site1199]” was run?
A: 6.95

Q: Which “gcPBM binding intensity (ln)” value does the source give for “CGCGCACCCAGACACACACACACACCCATATATATA [CACACA_site2203]” here?
A: 10.8

Q: For “TTTGTGTTTATAAATTGTACAAAGGTGCAAGAAGAA [XGTACX_site2159]”, which “gcPBM binding intensity (ln)” value is on record?
A: 11.2

Q: Which “gcPBM binding intensity (ln)” value does the source give for “TTCGTATATTATTAATGTACATTATAAAATCAATAT [XGTACX_site5751]” here?
A: 7.08

Q: With CGATTTTTTAAGTTTGTGCACTTAAAAACTATAACA as the sequence, how does the “gcPBM binding intensity (ln)” value read?
A: 9.78

Q: Which “gcPBM binding intensity (ln)” value does the source give for “ATATATTTATAATAGGTGCATATGTTTTATTTTTCC [GTGCAC_site9849]” here?
A: 10.2

Q: How did the “gcPBM binding intensity (ln)” value turn out when “ATATATATATATATATGTACATAGAGAAGTATCTTT [XGTACX_site4737]” was run?
A: 9.91

Q: With “ATATGTTTTGTTTACGTGCACTGCTTTGTTTATATA [GTGCAC_site9622]” as the sequence, how does the “gcPBM binding intensity (ln)” value read?
A: 9.56

Q: How did the “gcPBM binding intensity (ln)” value turn out when “TTTTTTAAAATATATATAATGAATTTTTTTTTTTTT [CACACA_negctrl_site1577]” was run?
A: 7.05

Q: Which “gcPBM binding intensity (ln)” value does the source give for “TCTGTAAATACGTGCACACACAAATCACAAATGTGA [CACACA_site330]” here?
A: 9.89

Q: How did the “gcPBM binding intensity (ln)” value turn out when “AGGTGCTTAATATATACACACATACAGATATATATA [CACACA_site5552]” was run?
A: 7.6

Q: With “TTTTTCCTATTTTTAGTGCACATATAAATAAATAAA [GTGCAC_site9821]” as the sequence, how does the “gcPBM binding intensity (ln)” value read?
A: 10.7

Q: TTTTTTGTTTGAATGGTGCATTTTGTAATTATATTT was tested. Which “gcPBM binding intensity (ln)” value did it give?
A: 10.6

Q: “TATATGAAGTACACAATACACACTAATTATATATAA [CACACA_site2608]” was tested. Which “gcPBM binding intensity (ln)” value did it give?
A: 7.12

Q: How did the “gcPBM binding intensity (ln)” value turn out when “ATATAATATGGTATTACACACTGTTAAAAGTATGGC [CACACA_site5190]” was run?
A: 7.03

Q: “AGCTATATAAATAATACATGCATTGTTCAGGTATTT [TGCATGCA_site964]” was tested. Which “gcPBM binding intensity (ln)” value did it give?
A: 6.83

Q: Which “gcPBM binding intensity (ln)” value does the source give for “AAGAAAAATATATATATAAATAAATAAATATATATA [TGCATGCA_negctrl_site330]” here?
A: 6.98

Q: With TTCTATTTTTTAAAAGTGCATATTATAAATATATAT as the sequence, how does the “gcPBM binding intensity (ln)” value read?
A: 9.04

Q: “TTGTTCATATTTTTTATTGTGTTAATATTTATAAAA [GTGCAC_negctrl_site423]” was tested. Which “gcPBM binding intensity (ln)” value did it give?
A: 7.28

Q: How did the “gcPBM binding intensity (ln)” value turn out when “TATATATATATATGTGCACACATAATAAAAAAAAAA [CACACA_site3830]” was run?
A: 9.64

Q: For “TATATAGAGAGATATGCACACTGTATGAATGCCCCC [CACACA_site5476]”, which “gcPBM binding intensity (ln)” value is on record?
A: 9.53

Q: “ATTAAAAAATCCATAGTGCACTACGATAGGTTCCGA [GTGCAC_site9463]” was tested. Which “gcPBM binding intensity (ln)” value did it give?
A: 10.5

Q: For ATACTTTTATTTTTGGTGCATATATCATGTAGACGT, which “gcPBM binding intensity (ln)” value is on record?
A: 10.2

Q: With “GAATGTCTAATTTTGATGCACACTTTTGTGCAATTA [CACACA_site2902]” as the sequence, how does the “gcPBM binding intensity (ln)” value read?
A: 8.6

Q: Which “gcPBM binding intensity (ln)” value does the source give for “TATATATTAATCAAAGTGCAATAATAAAATAAAAGT [GTGCAC_site9490]” here?
A: 8.38

Q: For “TATAATAAAATTTTTACACACTTTAAAAAAAAAAAA [CACACA_site524]”, which “gcPBM binding intensity (ln)” value is on record?
A: 6.88

Q: How did the “gcPBM binding intensity (ln)” value turn out when “TTTTTTTTTTTTTTTTGTCCGTACTGCTTTGTGTTT [XGTACX_site3687]” was run?
A: 6.99

Q: For “CACATATACAAAAAGAAATGTTTAGTTGAAAATTAA [CACACA_negctrl_site1407]”, which “gcPBM binding intensity (ln)” value is on record?
A: 6.67

Q: With “TTCTTCAATATATTCTTACACACTTAAAAAAAAAAA [CACACA_site228]” as the sequence, how does the “gcPBM binding intensity (ln)” value read?
A: 7.5

Q: “ATATATTTGATAAGAGTGCACAAATACATACATACA [GTGCAC_site9704]” was tested. Which “gcPBM binding intensity (ln)” value did it give?
A: 10.6

Q: “ATAAATATTGGGTGCACACACATAATATATATATAT [CACACA_site2272]” was tested. Which “gcPBM binding intensity (ln)” value did it give?
A: 12.2

Q: For “TATTCAAAAATATAAACAATGAAACAGTATAATATG [CACACA_negctrl_site1482]”, which “gcPBM binding intensity (ln)” value is on record?
A: 7.09

Q: How did the “gcPBM binding intensity (ln)” value turn out when “AACCAAACAAATAAACGTACAAACATTACATATATT [XGTACX_site2265]” was run?
A: 7.05

Q: For “AAAATTAGATTATGCACACACACTTAAAAATAATAA [CACACA_site1975]”, which “gcPBM binding intensity (ln)” value is on record?
A: 8.5

Q: With “TTTTATAAATACACACGTACGTGTGCATAACGTTTT [XGTACX_site3199]” as the sequence, how does the “gcPBM binding intensity (ln)” value read?
A: 7.21

Q: For “ATTTATATTACCCTTGCATGTAGGTGCAATTTTTTT [TGCATGCA_site757]”, which “gcPBM binding intensity (ln)” value is on record?
A: 11

Q: With “ATTTCCCCAACGTGGGTGCATATATTTATGTGTGAA [GTGCAC_site9439]” as the sequence, how does the “gcPBM binding intensity (ln)” value read?
A: 11.1

Q: How did the “gcPBM binding intensity (ln)” value turn out when “TTTTATTTTCGATGATGTACATTAAATTATACAGTA [XGTACX_site6053]” was run?
A: 7.01

Q: How did the “gcPBM binding intensity (ln)” value turn out when “GTAGGCATTAAAAAATGTACAAAATATTATGAATTG [XGTACX_site1615]” was run?
A: 6.85

Q: With “AAATGAATTTAACAATGTACACATATATTATAAATA [XGTACX_site1449]” as the sequence, how does the “gcPBM binding intensity (ln)” value read?
A: 7.13

Q: For “ACTTGTTTTCAATGTAAAATACAATTTTCATTTATT [CACACA_negctrl_site435]”, which “gcPBM binding intensity (ln)” value is on record?
A: 7.08

Q: With “TACTATCTATACAATACACACAAAAAAAAAAAAATA [CACACA_site3981]” as the sequence, how does the “gcPBM binding intensity (ln)” value read?
A: 6.95

Q: “AATAGAACAAATAAAACACACACATATATATATATA [CACACA_site8893]” was tested. Which “gcPBM binding intensity (ln)” value did it give?
A: 9.42

Q: Which “gcPBM binding intensity (ln)” value does the source give for “TAAGTATATTTCTGCACACAAAAAAAAAAACCAAAA [CACACA_site4056]” here?
A: 7.18

Q: For “TTTAAAAAATAATATTGTACTATTCTCCCAATTTCT [XGTACX_site7079]”, which “gcPBM binding intensity (ln)” value is on record?
A: 6.57

Q: How did the “gcPBM binding intensity (ln)” value turn out when “TTTGGATAAAAAATATGTACACACATATAGATATCT [XGTACX_site5660]” was run?
A: 6.9

Q: Which “gcPBM binding intensity (ln)” value does the source give for “ATGAACTAAACTAATCGTACAATAAGTTTTATTATA [XGTACX_site4891]” here?
A: 6.84

Q: How did the “gcPBM binding intensity (ln)” value turn out when “TATATATATTTAAGGTGTACATAAATAACAAAATAT [XGTACX_site2641]” was run?
A: 7.47

Q: For “GTATTCATGCTAAAGGTGCAATAATTTTTATAATAA [GTGCAC_site9603]”, which “gcPBM binding intensity (ln)” value is on record?
A: 10.9

Q: For “TTATAATATATATAAAAGAAAAAAAATTATAATATA [CACACA_negctrl_site90]”, which “gcPBM binding intensity (ln)” value is on record?
A: 6.69

Q: “ATATATATATATATTGCACACATATAAATATATATA [CACACA_site8167]” was tested. Which “gcPBM binding intensity (ln)” value did it give?
A: 9.22

Q: With TAGGCCTTAAATCGTGTGCACTTTTTTTTTTTTTTT as the sequence, how does the “gcPBM binding intensity (ln)” value read?
A: 10.7

Q: With “TTTTTTTTTTTTTTTGTGCACAATATAATTTTTAAT [GTGCAC_site9747]” as the sequence, how does the “gcPBM binding intensity (ln)” value read?
A: 8.64

Q: Which “gcPBM binding intensity (ln)” value does the source give for “CCAGTGTGCACCTTGCGTACATATTAAATTAATTAA [XGTACX_site3729]” here?
A: 12.2

Q: With “CCCATGCATTTTTGCACACACATATATTTATAAATA [CACACA_site6785]” as the sequence, how does the “gcPBM binding intensity (ln)” value read?
A: 8.16

Q: Which “gcPBM binding intensity (ln)” value does the source give for “TATATATTTTCTTTTGCACACTGTTTTCCTTTTTTT [CACACA_site2739]” here?
A: 7.02

Q: With TTAAAAGTAAGCAAAGTGCATATAACAAAAGTAAAG as the sequence, how does the “gcPBM binding intensity (ln)” value read?
A: 8.19

Q: With “GATGTATAAAATAATACATGCATGTCCTACATATAT [TGCATGCA_site155]” as the sequence, how does the “gcPBM binding intensity (ln)” value read?
A: 6.89
